Source: PubChem BioAssay (Tox21)
Records with an inconclusive call do not appear. Entries that show only a call come without a potency. A number with no mark means an inactive call. Active and inactive are the calls of the source. Calls follow the shape of the dose curve; as a rule, active = well fitted curve in the direction sought with a large enough effect in the repeat runs; inconclusive = weak or mixed curves; inactive = no such curve, though single readings can be large; an effect the other way counts as inactive or inconclusive.

Experiments:
[1] = target: Cytochrome P450 2D6 (Homo sapiens) (UniProt P10635); experiment: Cytochrome P450 Family 2 Subfamily D Member 6 (CYP2D6) small molecule antagonists: luciferase reporter qHTS assay (AID 1671196); conditions: P450-Glo CYP2D6 enzyme assay, luciferin luminescence, 1 h; series mostly up to 115 µM; also: nearly all actives have a fitted effect of over 50% in size
How it was run: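 CYP2D6 enzyme–substrate mix was held with compound for 10 min at room temperature, then NADPH regeneration solution was added and the reaction ran 1 h at room temperature. Luciferin product was detected by luminescence after 20 min with detection reagent.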

[2] = target: Cytochrome P450 2C9 (Homo sapiens) (UniProt P11712); experiment: Cytochrome P450 Family 2 Subfamily C Member 9 (CYP2C9) small molecule antagonists: luciferase reporter qHTS assay (AID 1671198); conditions: P450-Glo CYP2C9 enzyme assay, luciferin luminescence; series mostly up to 115 µM; also: nearly all actives have a fitted effect of over 50% in size
How it was run: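 Enzyme-substrate mix preincubated with compound 10 min at room temperature; reaction started with NADPH regeneration solution, 1 h 37C. Luminescent luciferin product read after 20 min detection reagent.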

[3] = target: Cytochrome P450 1A2 (Homo sapiens) (UniProt P05177); experiment: Cytochrome P450 Family 1 Subfamily A Member 2 (CYP1A2) small molecule antagonists: luciferase reporter qHTS assay (AID 1671199); conditions: P450-Glo CYP1A2 enzyme, luciferin luminescence, 1 h; series mostly up to 115 µM; also: nearly all actives have a fitted effect of over 50% in size
How it was run: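 Human CYP1A2 activity measured with a P450-Glo proluciferin substrate; compounds in DMSO preincubated 10 min at room temperature with enzyme-substrate mix, then NADPH regeneration system added for 1 h. Luciferin detection reagent, 20 min, luminescence read.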

[4] = target: Voltage-gated inwardly rectifying potassium channel KCNH2 (Homo sapiens) (UniProt Q12809); experiment: Human Ether-a-go-go-Related Gene (hERG) channel small molecule antagonists: fluorescence cell-based qHTS assay (AID 1671200); conditions: hERG-U2OS cells, FluxOR thallium flux fluorescence; series mostly up to 76.8 µM; also: nearly all actives have a fitted effect of over 50% in size
How it was run: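 Measured: Tl+ flux via fluorescence (480/540 nm) in hERG-expressing U2OS cells after 1 h dye loading at room temperature.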

[5] = target: Cytochrome P450 3A4 (Homo sapiens) (UniProt P08684); experiment: Cytochrome P450 Family 3 Subfamily A Member 4 (CYP3A4) small molecule antagonists: luciferase reporter qHTS assay (AID 1671201); conditions: P450-Glo CYP3A4 enzyme, luciferin luminescence, 1 h; series mostly up to 115 µM; also: nearly all actives have a fitted effect of over 50% in size
How it was run: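 Setup: enzyme-substrate mix, compound pin transfer, 10 min RT. Reaction: NADPH regeneration solution, 1 h RT. Readout: detection reagent stops turnover, luminescence measured after 20 min, expressed in relative luminescence units.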

[6] = target: Cytochrome P450 2C19 (Homo sapiens) (UniProt P33261); experiment: Cytochrome P450 Family 2 Subfamily C Member 19 (CYP2C19) small molecule antagonists: luciferase reporter qHTS assay (AID 1671197); conditions: P450-Glo CYP2C19 enzyme, luciferin luminescence, 1 h; series mostly up to 115 µM; also: nearly all actives have a fitted effect of over 65% in size
How it was run: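 Light output is proportional to CYP2C19 activity: proluciferin substrate is converted to luciferin, then detected by a luciferin detection reagent that also stops the 1 h, 37C NADPH-driven reaction. Ketoconazole serves as positive control.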
Potency is read from the fitted curve at half-maximal effect.

Voltage-gated inwardly rectifying potassium channel KCNH2 (Homo sapiens), sequence (Q12809 whole entry, looked up): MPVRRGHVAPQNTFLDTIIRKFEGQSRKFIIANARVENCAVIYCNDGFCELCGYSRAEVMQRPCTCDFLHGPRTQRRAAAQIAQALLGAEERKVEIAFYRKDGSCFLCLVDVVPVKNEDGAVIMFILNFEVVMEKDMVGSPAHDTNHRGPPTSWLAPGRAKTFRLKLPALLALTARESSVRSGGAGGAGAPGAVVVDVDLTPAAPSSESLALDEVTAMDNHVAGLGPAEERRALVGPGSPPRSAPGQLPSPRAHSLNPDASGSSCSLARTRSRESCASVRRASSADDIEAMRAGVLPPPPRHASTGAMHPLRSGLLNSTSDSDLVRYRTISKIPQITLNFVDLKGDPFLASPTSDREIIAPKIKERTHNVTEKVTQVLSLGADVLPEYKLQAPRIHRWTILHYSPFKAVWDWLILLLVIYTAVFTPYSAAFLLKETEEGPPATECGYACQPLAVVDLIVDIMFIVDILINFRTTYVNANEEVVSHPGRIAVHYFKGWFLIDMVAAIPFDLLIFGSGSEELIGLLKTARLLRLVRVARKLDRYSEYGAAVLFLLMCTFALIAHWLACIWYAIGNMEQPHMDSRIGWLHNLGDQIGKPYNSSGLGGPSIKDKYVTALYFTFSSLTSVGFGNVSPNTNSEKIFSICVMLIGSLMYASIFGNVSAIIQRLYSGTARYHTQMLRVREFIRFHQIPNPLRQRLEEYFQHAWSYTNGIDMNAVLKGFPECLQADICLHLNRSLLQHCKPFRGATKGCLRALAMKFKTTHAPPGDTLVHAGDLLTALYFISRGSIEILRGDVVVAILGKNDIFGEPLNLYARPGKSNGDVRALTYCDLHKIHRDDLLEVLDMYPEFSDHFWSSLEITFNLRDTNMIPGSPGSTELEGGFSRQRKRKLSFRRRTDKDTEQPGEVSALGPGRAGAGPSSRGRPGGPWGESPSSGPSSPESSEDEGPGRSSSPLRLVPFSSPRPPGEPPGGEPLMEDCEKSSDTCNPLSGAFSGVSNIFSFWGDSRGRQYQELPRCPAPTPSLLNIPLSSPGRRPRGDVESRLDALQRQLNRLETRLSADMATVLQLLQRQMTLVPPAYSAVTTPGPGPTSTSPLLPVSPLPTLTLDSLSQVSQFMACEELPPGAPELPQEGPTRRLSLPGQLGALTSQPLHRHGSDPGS
Cytochrome P450 2C9 (Homo sapiens), sequence (P11712 whole entry, looked up): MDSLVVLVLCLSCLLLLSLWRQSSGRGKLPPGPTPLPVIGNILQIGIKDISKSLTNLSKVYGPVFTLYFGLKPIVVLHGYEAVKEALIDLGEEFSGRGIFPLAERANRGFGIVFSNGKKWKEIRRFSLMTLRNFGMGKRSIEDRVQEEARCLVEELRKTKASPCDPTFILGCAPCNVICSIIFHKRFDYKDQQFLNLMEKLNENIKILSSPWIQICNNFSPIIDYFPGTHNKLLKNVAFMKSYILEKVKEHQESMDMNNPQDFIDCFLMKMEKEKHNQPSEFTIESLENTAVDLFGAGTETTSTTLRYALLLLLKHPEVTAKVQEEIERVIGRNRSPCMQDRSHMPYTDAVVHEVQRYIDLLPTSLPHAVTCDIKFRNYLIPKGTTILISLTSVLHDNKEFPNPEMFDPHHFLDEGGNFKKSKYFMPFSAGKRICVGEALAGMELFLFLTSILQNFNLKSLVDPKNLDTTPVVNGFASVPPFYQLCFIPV
Cytochrome P450 2C19 (Homo sapiens), sequence (P33261 whole entry, looked up): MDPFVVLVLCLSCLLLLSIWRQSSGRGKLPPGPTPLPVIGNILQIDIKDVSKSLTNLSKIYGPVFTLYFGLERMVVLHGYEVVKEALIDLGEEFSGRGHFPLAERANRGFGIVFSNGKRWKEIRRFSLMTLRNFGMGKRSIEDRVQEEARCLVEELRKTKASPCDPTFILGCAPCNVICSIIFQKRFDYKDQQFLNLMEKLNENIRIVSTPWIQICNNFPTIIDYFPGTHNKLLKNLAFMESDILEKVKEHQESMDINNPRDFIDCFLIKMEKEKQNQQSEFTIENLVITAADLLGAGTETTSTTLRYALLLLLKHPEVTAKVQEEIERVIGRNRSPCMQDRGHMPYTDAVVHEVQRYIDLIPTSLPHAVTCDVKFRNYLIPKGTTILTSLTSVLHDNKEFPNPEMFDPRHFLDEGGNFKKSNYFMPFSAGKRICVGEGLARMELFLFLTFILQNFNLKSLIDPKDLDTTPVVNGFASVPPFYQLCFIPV
Cytochrome P450 2D6 (Homo sapiens), sequence (P10635 whole entry, looked up): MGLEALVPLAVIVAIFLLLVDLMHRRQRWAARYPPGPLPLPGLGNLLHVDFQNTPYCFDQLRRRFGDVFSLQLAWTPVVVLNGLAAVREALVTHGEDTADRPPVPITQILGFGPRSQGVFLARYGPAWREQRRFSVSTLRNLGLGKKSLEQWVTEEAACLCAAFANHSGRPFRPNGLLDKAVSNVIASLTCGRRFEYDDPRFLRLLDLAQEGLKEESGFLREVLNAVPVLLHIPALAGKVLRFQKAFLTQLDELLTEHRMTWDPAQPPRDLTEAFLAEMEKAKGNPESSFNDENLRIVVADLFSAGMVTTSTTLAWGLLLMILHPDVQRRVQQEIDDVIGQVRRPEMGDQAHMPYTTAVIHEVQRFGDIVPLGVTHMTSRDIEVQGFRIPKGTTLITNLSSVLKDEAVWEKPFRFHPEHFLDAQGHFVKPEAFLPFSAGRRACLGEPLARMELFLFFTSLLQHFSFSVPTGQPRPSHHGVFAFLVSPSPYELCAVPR
Cytochrome P450 1A2 (Homo sapiens), sequence (P05177 whole entry, looked up): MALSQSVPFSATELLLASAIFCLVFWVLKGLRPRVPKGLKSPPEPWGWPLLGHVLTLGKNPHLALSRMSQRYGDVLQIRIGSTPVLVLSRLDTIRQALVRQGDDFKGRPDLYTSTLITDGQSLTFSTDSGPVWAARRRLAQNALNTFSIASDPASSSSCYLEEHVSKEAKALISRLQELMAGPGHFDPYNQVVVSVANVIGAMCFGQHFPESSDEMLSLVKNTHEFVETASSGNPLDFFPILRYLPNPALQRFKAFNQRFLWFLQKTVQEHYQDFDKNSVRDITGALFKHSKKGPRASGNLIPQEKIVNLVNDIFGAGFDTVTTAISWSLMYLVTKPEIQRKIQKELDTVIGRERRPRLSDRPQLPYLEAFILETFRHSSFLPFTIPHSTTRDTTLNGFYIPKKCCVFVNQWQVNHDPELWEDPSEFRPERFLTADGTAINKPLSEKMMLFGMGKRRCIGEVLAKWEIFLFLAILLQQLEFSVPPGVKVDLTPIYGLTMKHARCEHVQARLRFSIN
Cytochrome P450 3A4 (Homo sapiens), sequence (P08684 whole entry, looked up): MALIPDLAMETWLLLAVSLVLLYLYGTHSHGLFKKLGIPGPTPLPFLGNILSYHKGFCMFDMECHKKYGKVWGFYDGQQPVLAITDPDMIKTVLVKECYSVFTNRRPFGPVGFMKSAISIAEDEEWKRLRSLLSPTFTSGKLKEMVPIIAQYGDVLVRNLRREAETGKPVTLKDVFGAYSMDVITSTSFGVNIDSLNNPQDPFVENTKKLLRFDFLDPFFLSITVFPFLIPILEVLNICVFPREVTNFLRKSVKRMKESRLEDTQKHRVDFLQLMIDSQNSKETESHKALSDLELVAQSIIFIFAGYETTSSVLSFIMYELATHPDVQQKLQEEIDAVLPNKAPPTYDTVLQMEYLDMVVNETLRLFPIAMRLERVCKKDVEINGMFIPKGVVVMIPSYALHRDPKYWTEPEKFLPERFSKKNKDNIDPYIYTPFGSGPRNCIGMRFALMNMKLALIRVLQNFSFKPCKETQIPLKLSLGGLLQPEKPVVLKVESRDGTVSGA

| Structure (SMILES) | Potency [1] | Potency [2] | Potency [3] | Potency [4] | Potency [5] | Potency [6] |
| --- | --- | --- | --- | --- | --- | --- |
| CC(C)CCO | inactive | inactive | inactive | inactive | inactive |  |
| FC(F)(F)c1ccc(Cl)cc1Cl | inactive | inactive | inactive | inactive | inactive |  |
| N#CCCOCCOCCC#N | inactive | inactive |  | inactive | inactive | inactive |
| Nc1ccc(C(=O)OCC(O)CO)cc1 (centres undefined) | inactive |  | 15.5 µM (active) | inactive |  | 17.4 µM (active) |
| CCC1COC(=O)O1 (centres undefined) | inactive | inactive |  | inactive | inactive | inactive |
| OC(CCN1CCCCC1)(c1ccccc1)c1ccccc1 | 1.38 µM (active) | inactive | inactive | 9.52 µM (active) | inactive |  |
| O=C(O)c1c(Cl)ccc(Cl)c1Cl | inactive |  | inactive | inactive | inactive | inactive |
| CCCCC[Si](OCC)(OCC)OCC | inactive | 31.7 µM (active) |  | inactive | 12.6 µM (active) | 25.2 µM (active) |
| CCNC(=O)NCCCOc1cccc(CN2CCCCC2)c1 | 13.8 µM (active) |  | inactive | inactive |  | inactive |
| Cc1ccccc1OCC1CO1 (centres undefined) | inactive | inactive | inactive | inactive | inactive |  |
| O=C(O)c1ccc(OCCN2CCCCC2)cc1 | inactive | inactive |  | inactive | inactive | inactive |
| Cc1ccccc1C(=O)N1CC/C(=N\OS(=O)(=O)O)c2ccc(Cl)cc21 | inactive | 4.36 µM (active) | inactive | inactive |  |  |
| O=S(=O)(O)SSS(=O)(=O)O | inactive | 71 µM (active) |  | inactive | inactive | 35.6 µM (active) |
| CNC(=O)NC | inactive | inactive | inactive | inactive | inactive |  |
| CCCC(C)CC (centres undefined) | inactive | inactive | 35 µM (active) | inactive | inactive |  |
| CC(=O)Nc1ccc(C)cc1 | inactive | inactive | 39.6 µM (active) | inactive | inactive |  |
| C/C=C(\C)C(=O)OCC/C=C\CC | inactive | inactive |  | inactive | inactive | inactive |
| CC(C)c1ccccc1O | inactive |  |  | inactive | inactive | inactive |
| CCN(CCO)c1cccc(C)c1 | inactive |  | 28.3 µM (active) | inactive |  | 35.6 µM (active) |

| Structure (SMILES) | Potency [1] | Potency [2] | Potency [3] | Potency [4] | Potency [5] | Potency [6] |
| --- | --- | --- | --- | --- | --- | --- |
| CC(Cl)COP(=O)(OCC(C)Cl)OCC(C)Cl (centres undefined) | inactive |  | 22.3 µM (active) | inactive | inactive | 19.9 µM (active) |
| CCCCC(CC)COC(=O)c1ccccc1 (centres undefined) | inactive |  | 28.3 µM (active) | inactive | inactive | inactive |
| CC1=NN(c2ccc(S(=O)(=O)O)cc2)C(=O)C1N=Nc1ccccc1 (centres undefined) | inactive |  | inactive | inactive | inactive | inactive |
| CCCCC(C)C(=O)O (centres undefined) | inactive |  | 39.9 µM (active) | inactive | inactive | 39.9 µM (active) |
| O=C1CC[C@H](C(=O)N2CCCCC2)N1 | inactive | inactive | inactive | inactive | inactive |  |
| C=CC(C)(O)CC/C=C(\C)CC (centres undefined) | inactive |  |  | inactive | 22.5 µM (active) | 40 µM (active) |
| CCCCCCCCOC(C)=O | inactive | inactive | inactive | inactive | inactive |  |
| CNC(=O)C(c1ccccc1)c1ccccc1 | inactive |  |  | inactive | inactive | 20 µM (active) |
| O=S(=O)(O)CCO | inactive | inactive |  | inactive | inactive | inactive |
| CCCOCCOCCOCCO | inactive | inactive |  | inactive | inactive | inactive |
| O=C(O)c1ccccc1C(=O)Nc1ccc(S(=O)(=O)Nc2nccs2)cc1 | inactive | inactive | inactive | inactive | inactive |  |
| C=CCOCC(O)CCl (centres undefined) | inactive |  |  | inactive | inactive |  |
| C=CCOc1c(Br)cc(Br)cc1Br |  | 8.94 µM (active) |  | inactive |  | 7.96 µM (active) |
| C[N+](C)(C)CC(O)CCl (centres undefined) | inactive | inactive |  | inactive | inactive |  |
| CCCCCC1Nc2cc(C(F)(F)F)c(S(N)(=O)=O)cc2S(=O)(=O)N1 (centres undefined) |  | 1.55 µM (active) | inactive | 23.9 µM (active) |  | inactive |
| CCN(CC)C(=O)C1CN2CCc3cc(OC)c(OC)cc3C2CC1OC(C)=O (centres undefined) |  | inactive | inactive | inactive |  | inactive |
| COC(OC)C(C)c1ccccc1 (centres undefined) | inactive | inactive |  | inactive | inactive |  |
| COC(=O)CCC(=O)O |  | inactive |  | inactive | inactive | inactive |
